The text below walks through data of PMC9911399, “Two distinct binding modes provide the RNA-binding protein RbFox with extraordinary sequence specificity”.

Numbering of substitutions follows the chain as printed; changes in the protein carry UniProt numbers. Over roughly 16,000 sequences, “ka relative to ugcaugu” has its median near 0.0091; the highest 2% begin near 0.032. Many of the other results were omitted from the sample, so the highest values are more common in it than they were.

B1: UUAUCUG (DNA:RNA)
RNA: GGGAGACCGGAAUUCAGAUUGUCCUUAUCUGUUAAAUCCCGUCGUAGCCACCA
DNA 1: CAATCTGAATTCCGGTCTCCC
DNA 2: TGGTGGCTACGACGGGATT
B2: AAGCCCG (DNA:RNA)
RNA: B1 RNA with U25A, U26A, A27G, U28C, U30C
DNA 1: CAATCTGAATTCCGGTCTCCC
DNA 2: TGGTGGCTACGACGGGATT
B3: AAGCACG (DNA:RNA)
RNA: B1 RNA with U25A, U26A, A27G, U28C, C29A, U30C
DNA 1: CAATCTGAATTCCGGTCTCCC
DNA 2: TGGTGGCTACGACGGGATT
B4: AAGCACC (DNA:RNA)
RNA: GGGAGACCGGAAUUCAGAUUGUCCAAGCACCUUAAAUCCCGUCGUAGCCACCA
DNA 1: CAATCTGAATTCCGGTCTCCC
DNA 2: TGGTGGCTACGACGGGATT
B5: AAAACAC (DNA:RNA)
RNA: B4 RNA with G27A, C28A, A29C, C30A
DNA 1: CAATCTGAATTCCGGTCTCCC
DNA 2: TGGTGGCTACGACGGGATT
B6: CAUCUUU (DNA:RNA)
RNA: B4 RNA with A25C, G27U, A29U, C30U, C31U
DNA 1: CAATCTGAATTCCGGTCTCCC
DNA 2: TGGTGGCTACGACGGGATT
B7: CUGUGCC (DNA:RNA)
RNA: B4 RNA with A25C, A26U, C28U, A29G
DNA 1: CAATCTGAATTCCGGTCTCCC
DNA 2: TGGTGGCTACGACGGGATT
B8: CUGCCUG (DNA:RNA)
RNA: B1 RNA with U25C, A27G, U28C
DNA 1: CAATCTGAATTCCGGTCTCCC
DNA 2: TGGTGGCTACGACGGGATT
B9: UGCCGGU (DNA:RNA)
RNA: B4 RNA with A25U, A26G, G27C, A29G, C30G, C31U
DNA 1: CAATCTGAATTCCGGTCTCCC
DNA 2: TGGTGGCTACGACGGGATT
B10: UGCCCUG (DNA:RNA)
RNA: B1 RNA with U26G, A27C, U28C
DNA 1: CAATCTGAATTCCGGTCTCCC
DNA 2: TGGTGGCTACGACGGGATT
B11: UGCUGUU (DNA:RNA)
RNA: B1 RNA with U26G, A27C, C29G, G31U
DNA 1: CAATCTGAATTCCGGTCTCCC
DNA 2: TGGTGGCTACGACGGGATT
B12: UGCCUGU (DNA:RNA)
RNA: B4 RNA with A25U, A26G, G27C, A29U, C30G, C31U
DNA 1: CAATCTGAATTCCGGTCTCCC
DNA 2: TGGTGGCTACGACGGGATT

The target in the assay is T1, RBFOX1 RRM (Homo sapiens, UniProt Q9NWB1 109-208).
T1 sequence: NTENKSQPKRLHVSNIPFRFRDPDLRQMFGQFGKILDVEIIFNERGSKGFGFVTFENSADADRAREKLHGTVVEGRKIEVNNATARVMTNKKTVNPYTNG
Description: EMSA; HiTS-Eq, 1 nM pool, 10 min; buffer printed only for the single-RNA assays: 10 mM Tris pH 7.5, 150 mM NaCl, 3.4 mM EDTA, 0.001% NP-40, 30 C. The note with it: tags: His6 N-terminal (pET28a); label: 5' 32P. In outline:
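Purified RbFox RRM, wild type or mutant, was incubated for 10 min in 50 µL with 1 nM of a 5′-radiolabelled RNA pool carrying 7 randomized nucleotides, whose flanks were annealed to DNA oligonucleotides, over a series of increasing protein concentrations. Unbound RNA was resolved on 8% native PAGE, cut out, reverse-transcribed, barcoded by PCR and sequenced on an Illumina HiSeq 2500. Relative association constants were derived from changes in read counts for each RNA species versus the control reaction and normalised to the cognate motif.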
On the technique in general: A gel shift assay detects complexes by their altered migration in electrophoresis.
Consider B1, for which the binding signal was 0.0132 KA relative to UGCAUGU.
For B2, the binding signal is 0.00982 KA relative to UGCAUGU.
Next, B3: 0.0333 KA relative to UGCAUGU.
Regarding B4, the binding signal is 0.00479 KA relative to UGCAUGU.
Next, B5: 0.00144 KA relative to UGCAUGU; B6: 0.00311 KA relative to UGCAUGU.
Take B7: the binding signal is 0.0119 KA relative to UGCAUGU.
Next, B8: 0.0391 KA relative to UGCAUGU; B9: 0.0131 KA relative to UGCAUGU.
On to B10, for which the binding signal was 0.025 KA relative to UGCAUGU.
Next, B11: 0.0254 KA relative to UGCAUGU.
Next, B12: 0.0501 KA relative to UGCAUGU.
